Experimental data: the supplement of paper PMC10849652
The full data set covers some 7,900 targets. This sample favours those with a hit. About 0.6% of all pairs of compound and target were hits.

Assays:
Test in all cases: log2 fold change, soluble protein after heating vs DMSO (PISA); higher = thermal stabilisation; K562 cells, 10 uM, 30 min; active = over 0.2 and 3.5 SD of the protein, either way, in both replicates (recomputed)
[1] = compound: CS(=O)(=O)c1ccc(-c2cnc(N)c(C(=O)Nc3ccccc3)n2)cc1
Method in brief: (§1)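 K562 cells at 2×10^6 cells/mL were exposed to 10 μM compound for 30 min, then aliquots were heated for 3 min across 48°C-58°C, pooled, and extracted in PBS containing 0.5% NP-40 at 4°C. The supernatant after 21,000xg for 90 min was taken as soluble protein and measured by TMTpro 16plex LC-MS/MS with channel sums equalised. Thermal stability is reported relative to control samples, with values from duplicates. Fold changes are given on a log2 scale.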

crizotinib = compound: C[C@@H](Oc1cc(-c2cnn(C3CCNCC3)c2)cnc1N)c1c(Cl)ccc(F)c1Cl [crizotinib]
Method in brief: as §1

[2] = compound: C[C@@H]1COCCN1C2=NC(=NC(=C2)C3(CC3)S(=O)(=O)C)C4=C5C=CNC5=CC=C4
Method in brief: as §1

[3] = compound: C[C@H](C1=CC=C(C=C1)C(=O)NC2=C3C=CNC3=NC=C2)N
Method in brief: as §1

duvelisib = compound: C[C@H](Nc1ncnc2nc[nH]c12)c1cc2cccc(Cl)c2c(=O)n1-c1ccccc1 [duvelisib]
Method in brief: as §1

gandotinib = compound: Cc1cc(Nc2cc(CN3CCOCC3)c3nc(C)c(Cc4ccc(Cl)cc4F)n3n2)n[nH]1 [gandotinib]
Method in brief: as §1

tozasertib = compound: Cc1cc(Nc2cc(N3CCN(C)CC3)nc(Sc3ccc(NC(=O)C4CC4)cc3)n2)n[nH]1 [tozasertib]
Method in brief: as §1

[4] = compound: Cc1cc(SCc2sc(-c3ccc(C(F)(F)F)cc3)nc2C)ccc1OCC(=O)O
Method in brief: as §1

doramapimod = compound: Cc1ccc(-n2nc(C(C)(C)C)cc2NC(=O)Nc2ccc(OCCN3CCOCC3)c3ccccc23)cc1 [doramapimod]
Method in brief: as §1

ispinesib = compound: Cc1ccc(C(=O)N(CCCN)[C@@H](c2nc3cc(Cl)ccc3c(=O)n2Cc2ccccc2)C(C)C)cc1 [ispinesib]
Method in brief: as §1

bafetinib = compound: Cc1ccc(NC(=O)c2ccc(CN3CC[C@H](N(C)C)C3)c(C(F)(F)F)c2)cc1Nc1nccc(-c2cncnc2)n1 [bafetinib]
Method in brief: as §1

[5] = compound: Cc1cccc(CC(=O)N2CCc3c2ccc(-c2cn(C)c4ncnc(N)c24)c3F)n1
Method in brief: as §1

nilotinib = compound: Cc1cn(-c2cc(NC(=O)c3ccc(C)c(Nc4nccc(-c5cccnc5)n4)c3)cc(C(F)(F)F)c2)cn1 [nilotinib]
Method in brief: as §1

[6] = compound: Cc1nc(Nc2n[nH]c3c2CN(C(=O)N[C@H](CN(C)C)c2ccccc2)C3(C)C)c2sccc2n1
Method in brief: as §1

dasatinib = compound: Cc1nc(Nc2ncc(C(=O)Nc3c(C)cccc3Cl)s2)cc(N2CCN(CCO)CC2)n1 [dasatinib]
Method in brief: as §1

[7] = compound: Cc1ncc(-c2ccnc(Nc3ccc(S(C)(=O)=O)cc3)n2)n1C(C)C
Method in brief: as §1

[8] = compound: Cn1cc(-c2ccc3c(c2)CCN3C(=O)Cc2cccc(C(F)(F)F)c2)c2c(N)ncnc21
Method in brief: as §1

[9] = compound: Cn1cc(-c2ccc3nnc(C(F)(F)c4ccc5ncccc5c4)n3n2)cn1
Method in brief: as §1

tipifarnib = compound: Cn1cncc1[C@@](N)(c1ccc(Cl)cc1)c1ccc2c(c1)c(-c1cccc(Cl)c1)cc(=O)n2C [tipifarnib]
Method in brief: as §1

mubritinib = compound: FC(F)(F)c1ccc(/C=C/c2nc(COc3ccc(CCCCn4ccnn4)cc3)co2)cc1 [mubritinib]
Method in brief: as §1

Measured: log2 fold change

MAPKAPK2 (UniProt P49137)
UniProt P49137, sequence (P49137 whole entry, looked up): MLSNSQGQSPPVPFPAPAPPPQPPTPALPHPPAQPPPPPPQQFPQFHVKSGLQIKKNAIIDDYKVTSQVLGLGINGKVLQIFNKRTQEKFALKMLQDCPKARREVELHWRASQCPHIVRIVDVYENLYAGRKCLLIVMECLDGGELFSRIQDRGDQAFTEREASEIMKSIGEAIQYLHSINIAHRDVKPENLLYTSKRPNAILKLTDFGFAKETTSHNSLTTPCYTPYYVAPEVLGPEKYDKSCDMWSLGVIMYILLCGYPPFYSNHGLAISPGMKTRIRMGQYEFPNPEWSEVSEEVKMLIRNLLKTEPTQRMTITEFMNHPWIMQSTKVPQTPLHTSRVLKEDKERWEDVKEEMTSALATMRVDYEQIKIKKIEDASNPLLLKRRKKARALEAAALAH
inactive: [1] -0.032 | crizotinib -0.082 | [2] 0.035 | [3] -0.019 | duvelisib 0.006 | gandotinib -0.066 | tozasertib -0.018 | [4] 0.006 | doramapimod 0.147 | ispinesib -0.003 | bafetinib 0.125 | [5] 0.017 | nilotinib 0.145 | [6] 0.045 | dasatinib -0.086 | [7] -0.011 | [8] -0.014 | [9] -0.022 | tipifarnib -0.022 | mubritinib -0.009

JMJD6 isoform 3 (UniProt Q6NYC1)
inactive: [1] -0.037 | crizotinib 0.046 | [2] 0.046 | [3] -0.034 | duvelisib 0.002 | gandotinib -0.147 | tozasertib 0.024 | [4] 0.029 | doramapimod 0.005 | ispinesib 0.039 | bafetinib -0.067 | [5] 0.06 | nilotinib -0.011 | [6] -0.254 | dasatinib -0.009 | [7] -0.098 | [8] -0.008 | [9] -0.047 | tipifarnib 0.036 | mubritinib -0.065

IRAK4 (UniProt Q9NWZ3)
inactive: [1] 0.034 | crizotinib -0.025 | [2] 0.003 | [3] 0.046 | duvelisib -0.01 | gandotinib -0.107 | tozasertib 0.061 | [4] 0.104 | doramapimod -0.047 | ispinesib -0.05 | bafetinib -0.047 | nilotinib -0.089 | [6] -0.047 | dasatinib -0.143 | [7] -0.01 | [8] 0.011 | [9] 0.035 | tipifarnib -0.116 | mubritinib -0.031
active: [5] 0.236

MGST3 (UniProt O14880)
UniProt O14880, sequence (O14880 whole entry, looked up): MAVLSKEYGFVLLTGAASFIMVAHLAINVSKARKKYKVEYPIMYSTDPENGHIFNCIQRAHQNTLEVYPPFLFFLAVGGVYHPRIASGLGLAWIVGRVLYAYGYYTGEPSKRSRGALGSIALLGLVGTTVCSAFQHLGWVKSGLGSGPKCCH
inactive: [1] 0.058 | crizotinib 0.119 | [2] -0.013 | [3] -0.075 | duvelisib -0.002 | gandotinib -0.006 | tozasertib -0.018 | [4] -0.054 | doramapimod -0.031 | ispinesib 0.03 | bafetinib -0.085 | [5] -0.002 | nilotinib 0.01 | [6] 0.012 | dasatinib 0.069 | [7] -0.056 | [8] 0.004 | [9] -0.026 | tipifarnib 0.019 | mubritinib -0.094

LEO1 (UniProt Q8WVC0)
inactive: [1] 0.092 | crizotinib 0.026 | [2] -0.202 | [3] -0.126 | duvelisib 0.008 | gandotinib -0.031 | tozasertib 0.114 | [4] -0.008 | doramapimod 0.071 | ispinesib 0.052 | bafetinib -0.003 | [5] 0.008 | nilotinib -0.125 | [6] -0.045 | dasatinib 0.049 | [7] -0.094 | [8] -0.026 | [9] 0.023 | tipifarnib -0.009 | mubritinib 0.035

LARP7 isoform 3 (UniProt Q4G0J3)
UniProt Q4G0J3, sequence (Q4G0J3 whole entry, looked up): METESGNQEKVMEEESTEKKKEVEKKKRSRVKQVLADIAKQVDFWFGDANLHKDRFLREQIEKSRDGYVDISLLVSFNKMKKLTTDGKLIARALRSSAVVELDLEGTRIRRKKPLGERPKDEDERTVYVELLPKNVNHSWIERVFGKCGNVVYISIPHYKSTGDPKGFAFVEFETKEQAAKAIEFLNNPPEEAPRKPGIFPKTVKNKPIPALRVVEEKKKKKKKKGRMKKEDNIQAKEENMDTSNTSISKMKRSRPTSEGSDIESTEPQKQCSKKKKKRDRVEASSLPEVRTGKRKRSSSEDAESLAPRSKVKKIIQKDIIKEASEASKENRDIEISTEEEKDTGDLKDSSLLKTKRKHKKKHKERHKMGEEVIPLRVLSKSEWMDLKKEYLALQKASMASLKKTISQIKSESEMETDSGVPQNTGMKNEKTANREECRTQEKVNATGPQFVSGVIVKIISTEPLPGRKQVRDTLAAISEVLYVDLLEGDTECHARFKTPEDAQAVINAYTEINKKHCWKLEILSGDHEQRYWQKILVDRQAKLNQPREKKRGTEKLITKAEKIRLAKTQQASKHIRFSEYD
active: [6] -0.298
inactive: [1] -0.001 | crizotinib 0.022 | [2] 0.068 | [3] -0.077 | duvelisib -0.013 | gandotinib -0.065 | tozasertib 0.071 | [4] 0.088 | doramapimod 0.012 | ispinesib -0.007 | bafetinib -0.045 | [5] 0.041 | nilotinib 0.01 | dasatinib -0.063 | [7] -0.249 | [8] 0.021 | [9] 0.029 | tipifarnib 0.021 | mubritinib -0.05

LNPEP (UniProt Q9UIQ6)
inactive: [1] 0.028 | crizotinib 0.015 | [2] 0.023 | [3] -0.053 | duvelisib 0.053 | gandotinib 0.028 | tozasertib -0.023 | [4] -0.008 | doramapimod -0.013 | ispinesib -0.039 | bafetinib -0.056 | [5] -0.007 | nilotinib 0.017 | [6] 0.026 | dasatinib 0.033 | [7] -0.024 | [8] 0.014 | [9] -0.007 | tipifarnib 0.008 | mubritinib 0.035

MAP3K20 (UniProt Q9NYL2)
UniProt Q9NYL2, sequence (Q9NYL2 whole entry, looked up): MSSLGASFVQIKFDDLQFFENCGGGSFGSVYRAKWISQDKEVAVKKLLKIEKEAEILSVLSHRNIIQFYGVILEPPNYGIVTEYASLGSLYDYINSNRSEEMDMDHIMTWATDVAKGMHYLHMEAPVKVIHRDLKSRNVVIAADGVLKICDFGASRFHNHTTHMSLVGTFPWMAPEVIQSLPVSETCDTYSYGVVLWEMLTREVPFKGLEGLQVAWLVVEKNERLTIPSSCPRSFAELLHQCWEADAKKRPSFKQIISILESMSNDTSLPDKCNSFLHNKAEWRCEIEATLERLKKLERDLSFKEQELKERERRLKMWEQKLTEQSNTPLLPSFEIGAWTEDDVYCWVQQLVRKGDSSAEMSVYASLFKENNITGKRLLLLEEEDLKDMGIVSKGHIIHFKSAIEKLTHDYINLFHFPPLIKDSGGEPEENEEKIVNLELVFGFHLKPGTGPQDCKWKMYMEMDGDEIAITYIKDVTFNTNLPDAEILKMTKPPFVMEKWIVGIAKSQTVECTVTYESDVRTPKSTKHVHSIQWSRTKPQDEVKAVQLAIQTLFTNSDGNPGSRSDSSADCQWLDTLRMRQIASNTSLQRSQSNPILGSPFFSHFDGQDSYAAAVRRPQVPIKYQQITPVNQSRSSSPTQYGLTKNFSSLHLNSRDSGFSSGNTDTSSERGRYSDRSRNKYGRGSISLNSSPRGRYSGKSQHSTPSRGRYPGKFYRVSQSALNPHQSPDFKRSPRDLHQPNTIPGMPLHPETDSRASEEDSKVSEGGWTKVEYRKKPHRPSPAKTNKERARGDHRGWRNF
active: bafetinib -0.246 | dasatinib -0.712
inactive: [1] -0.003 | crizotinib -0.01 | [2] -0.065 | [3] 0.059 | duvelisib -0.022 | gandotinib -0.025 | tozasertib 0.002 | [4] 0.053 | doramapimod -0.072 | ispinesib -0.141 | [5] 0.039 | nilotinib -0.216 | [6] 0.057 | [7] -0.079 | [8] -0.065 | [9] -0.019 | tipifarnib -0.013 | mubritinib -0.041

KCTD2 (UniProt Q14681)
active: [5] -0.845
inactive: [1] 0.178 | crizotinib 0.02 | [2] -0.047 | [3] 0.511 | duvelisib 0.211 | gandotinib 0.355 | tozasertib -0.116 | [4] -0.281 | doramapimod 0.089 | ispinesib 0.026 | bafetinib -0.23 | nilotinib -0.144 | [6] 0.012 | dasatinib 0.146 | [7] -0.076 | [8] -0.102 | [9] -0.015 | tipifarnib 0.308 | mubritinib 0.113

KDM3B (UniProt Q7LBC6)
UniProt Q7LBC6, sequence (Q7LBC6 whole entry, looked up): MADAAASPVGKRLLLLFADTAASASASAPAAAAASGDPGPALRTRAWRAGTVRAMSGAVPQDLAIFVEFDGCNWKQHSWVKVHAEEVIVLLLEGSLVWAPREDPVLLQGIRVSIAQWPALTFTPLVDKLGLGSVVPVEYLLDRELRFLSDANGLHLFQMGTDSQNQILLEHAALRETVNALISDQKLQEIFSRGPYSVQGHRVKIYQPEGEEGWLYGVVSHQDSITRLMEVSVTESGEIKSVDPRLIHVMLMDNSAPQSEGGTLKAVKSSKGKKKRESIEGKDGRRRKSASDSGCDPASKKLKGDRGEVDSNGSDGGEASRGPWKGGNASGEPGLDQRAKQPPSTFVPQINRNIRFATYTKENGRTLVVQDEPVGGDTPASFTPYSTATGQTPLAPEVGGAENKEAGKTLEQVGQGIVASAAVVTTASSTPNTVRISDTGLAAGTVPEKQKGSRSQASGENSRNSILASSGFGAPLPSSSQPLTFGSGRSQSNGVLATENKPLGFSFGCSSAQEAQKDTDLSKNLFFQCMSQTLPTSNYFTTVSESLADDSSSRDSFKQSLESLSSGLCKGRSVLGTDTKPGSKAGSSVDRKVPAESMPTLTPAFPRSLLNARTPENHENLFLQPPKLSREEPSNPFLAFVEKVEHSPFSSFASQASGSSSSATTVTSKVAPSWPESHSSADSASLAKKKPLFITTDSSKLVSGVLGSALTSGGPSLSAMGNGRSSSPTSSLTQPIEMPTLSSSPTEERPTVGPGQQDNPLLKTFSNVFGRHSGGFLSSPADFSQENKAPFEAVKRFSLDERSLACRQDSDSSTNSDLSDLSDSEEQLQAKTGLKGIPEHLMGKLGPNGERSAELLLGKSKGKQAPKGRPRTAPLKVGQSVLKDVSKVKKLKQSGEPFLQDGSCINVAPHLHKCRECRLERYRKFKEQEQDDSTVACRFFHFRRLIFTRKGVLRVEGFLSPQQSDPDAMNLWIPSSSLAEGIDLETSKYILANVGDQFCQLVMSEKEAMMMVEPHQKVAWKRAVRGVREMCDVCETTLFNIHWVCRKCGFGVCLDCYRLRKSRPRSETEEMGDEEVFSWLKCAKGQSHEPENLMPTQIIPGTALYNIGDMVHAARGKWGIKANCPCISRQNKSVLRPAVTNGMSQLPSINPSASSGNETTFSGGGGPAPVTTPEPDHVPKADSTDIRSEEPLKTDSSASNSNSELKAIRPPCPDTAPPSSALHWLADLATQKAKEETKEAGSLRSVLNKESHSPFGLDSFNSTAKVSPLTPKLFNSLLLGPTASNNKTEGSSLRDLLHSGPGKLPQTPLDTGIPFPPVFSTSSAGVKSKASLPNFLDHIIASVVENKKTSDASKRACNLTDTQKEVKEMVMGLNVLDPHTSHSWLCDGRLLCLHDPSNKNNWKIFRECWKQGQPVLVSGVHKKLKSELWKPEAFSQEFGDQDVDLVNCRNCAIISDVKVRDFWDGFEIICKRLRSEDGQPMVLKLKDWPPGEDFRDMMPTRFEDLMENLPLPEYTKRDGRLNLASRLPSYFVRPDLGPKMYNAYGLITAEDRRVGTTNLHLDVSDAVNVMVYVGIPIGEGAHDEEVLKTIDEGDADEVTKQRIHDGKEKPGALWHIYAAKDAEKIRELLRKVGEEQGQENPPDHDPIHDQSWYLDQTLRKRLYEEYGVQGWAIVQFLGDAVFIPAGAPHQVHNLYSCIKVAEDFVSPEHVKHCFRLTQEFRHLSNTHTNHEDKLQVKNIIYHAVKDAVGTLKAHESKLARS
inactive: [1] 0.045 | crizotinib 0.001 | [2] 0.086 | [3] -0.044 | duvelisib 0.015 | gandotinib -0.045 | tozasertib 0.06 | [4] 0.012 | doramapimod -0.077 | ispinesib 0.015 | bafetinib -0.005 | [5] 0.038 | nilotinib -0.009 | [6] -0.098 | dasatinib -0.136 | [7] 0.042 | [8] -0.032 | [9] 0.006 | tipifarnib 0.018 | mubritinib 0.002

KLC2 (UniProt Q9H0B6)
active: [6] -0.388
inactive: [1] 0.012 | crizotinib -0.131 | [2] 0.008 | [3] -0.007 | duvelisib 0.059 | gandotinib -0.079 | tozasertib -0.004 | [4] 0.047 | doramapimod -0.002 | ispinesib -0.062 | bafetinib 0.013 | [5] 0.018 | nilotinib -0.049 | dasatinib -0.07 | [7] 0.025 | [8] 0.05 | [9] 0.046 | tipifarnib 0.031 | mubritinib 0.009

LRPPRC (UniProt P42704)
inactive: [1] 0.025 | crizotinib -0.822 | [2] 0.154 | [3] 0.065 | duvelisib 0.059 | gandotinib -0.175 | tozasertib 0.213 | [4] 0.481 | doramapimod -0.172 | ispinesib -0.416 | bafetinib -0.053 | [5] 0.117 | nilotinib -0.14 | [6] -0.721 | dasatinib -0.732 | [7] 0.016 | [8] 0.236 | [9] 0.24 | tipifarnib -0.656 | mubritinib -0.161

IGF2R (UniProt P11717)
inactive: [1] 0.031 | [2] -0.035 | [3] -0.035 | duvelisib 0.048 | gandotinib 0.017 | tozasertib 0.025 | [4] 0.019 | doramapimod -0.01 | ispinesib -0.115 | [5] 0.021 | nilotinib -0.02 | [6] -0.087 | dasatinib -0.023 | [7] 0.021 | [8] 0 | [9] 0.023 | tipifarnib 0.045 | mubritinib 0.003
active: crizotinib -0.871 | bafetinib -0.338

KPNA6 (UniProt O60684)
inactive: [1] -0.01 | crizotinib -0.11 | [2] -0.011 | [3] 0.138 | duvelisib 0 | gandotinib -0.028 | tozasertib 0.046 | [4] 0.07 | doramapimod 0.046 | ispinesib -0.202 | bafetinib -0.071 | [5] 0.078 | nilotinib -0.054 | [6] -0.038 | dasatinib -0.067 | [7] 0.003 | [8] -0.098 | [9] -0.015 | tipifarnib -0.033 | mubritinib -0.067

IPO11 isoform 2 (UniProt Q9UI26)
inactive: [1] 0.037 | crizotinib 0 | [2] -0.015 | [3] -0.082 | duvelisib 0.041 | gandotinib -0.076 | tozasertib 0.025 | [4] 0.007 | doramapimod -0.028 | ispinesib 0.051 | bafetinib -0.056 | [5] 0.045 | nilotinib 0.012 | [6] -0.03 | dasatinib -0.049 | [7] 0.039 | [8] -0.008 | [9] -0.029 | tipifarnib -0.132 | mubritinib 0.069

KIF2C (UniProt Q99661)
UniProt Q99661, sequence (Q99661 whole entry, looked up): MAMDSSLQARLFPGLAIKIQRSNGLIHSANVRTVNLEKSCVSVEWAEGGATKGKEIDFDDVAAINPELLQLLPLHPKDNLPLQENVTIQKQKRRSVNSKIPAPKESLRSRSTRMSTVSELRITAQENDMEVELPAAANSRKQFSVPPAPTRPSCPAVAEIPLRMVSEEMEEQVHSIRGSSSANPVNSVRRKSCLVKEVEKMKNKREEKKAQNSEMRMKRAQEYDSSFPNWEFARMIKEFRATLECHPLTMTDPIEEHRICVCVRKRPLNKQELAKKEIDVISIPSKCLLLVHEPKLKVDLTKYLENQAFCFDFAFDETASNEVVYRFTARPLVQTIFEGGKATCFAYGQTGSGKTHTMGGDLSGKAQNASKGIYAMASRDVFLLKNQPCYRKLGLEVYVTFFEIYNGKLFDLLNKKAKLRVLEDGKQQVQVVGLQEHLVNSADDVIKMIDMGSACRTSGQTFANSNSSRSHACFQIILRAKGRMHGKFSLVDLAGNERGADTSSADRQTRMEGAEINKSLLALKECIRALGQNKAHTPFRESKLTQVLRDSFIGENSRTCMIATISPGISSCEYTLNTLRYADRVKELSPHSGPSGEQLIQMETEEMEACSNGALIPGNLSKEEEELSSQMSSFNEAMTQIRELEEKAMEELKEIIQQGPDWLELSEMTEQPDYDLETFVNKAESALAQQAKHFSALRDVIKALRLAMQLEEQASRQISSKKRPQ
inactive: [1] -0.016 | crizotinib -0.171 | [2] -0.028 | [3] 0.012 | duvelisib -0.048 | gandotinib -0.065 | tozasertib -0.035 | [4] 0.082 | doramapimod 0.007 | ispinesib -0.028 | bafetinib 0.1 | [5] 0.122 | nilotinib -0.082 | [6] -0.054 | dasatinib -0.15 | [7] 0.032 | [8] 0.053 | [9] 0.039 | tipifarnib -0.103 | mubritinib 0.081
